# FXIIa inh mix = inhibitors of human coagulation factor XIIa, pooled mixtures; AID 684; 0.2% of 62,000 active; P00748; purified FXIIa, fluorogenic substrate; inhibition, % at 5 µM;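 also: 0% = enzyme without compound and 100% = no enzyme blank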
# FXIa inh mix = blocks human factor XIa in pooled compound mixtures. 0.19% of 62,000 active. purified FXIa, fluorogenic substrate. P03951. AID 680. inhibition, % at 5 µM;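 also: each value is inhibition by a whole ten-compound pool holding the compound; 0% = enzyme with no mixture and 100% = wells lacking enzyme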
# JNK3 inh = JNK3 (human) kinase inhibition. purified JNK3 kinase activity, HTS. inhibition, % at 8 µM. 0.61% of 60,000 active. AID 746; in the data active = inhibition above about 17%;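 also: 0% = DMSO and 100% = reference inhibitor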
# Target sequence (P53779 whole entry, looked up): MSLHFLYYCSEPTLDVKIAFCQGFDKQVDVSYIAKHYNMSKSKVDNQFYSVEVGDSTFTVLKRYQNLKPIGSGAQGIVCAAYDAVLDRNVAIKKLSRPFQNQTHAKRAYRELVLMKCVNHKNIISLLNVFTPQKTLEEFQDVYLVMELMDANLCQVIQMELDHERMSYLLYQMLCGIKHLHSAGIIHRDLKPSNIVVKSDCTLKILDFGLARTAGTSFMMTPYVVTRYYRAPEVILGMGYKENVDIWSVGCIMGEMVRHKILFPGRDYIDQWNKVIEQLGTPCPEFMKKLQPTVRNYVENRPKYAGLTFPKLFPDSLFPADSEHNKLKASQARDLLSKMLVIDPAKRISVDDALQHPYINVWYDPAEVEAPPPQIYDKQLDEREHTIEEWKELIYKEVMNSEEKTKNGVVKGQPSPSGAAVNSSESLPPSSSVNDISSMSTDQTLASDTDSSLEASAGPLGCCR
# M1 antagonist = antagonists of rat M1 muscarinic receptor. B-score at 10 µM. CHO-M1 cells, Fluo-4 calcium, ACh EC80 antagonist mode; hits give low values. AID 628. P08482. 3.4% of 64,000 active;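 active = calcium fluorescence response, raw or row-and-column corrected B-score, differing from the plate sample mean either way at a set confidence level, mostly lower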
# M1 ag = M1 muscarinic receptor agonism | CHO-M1 cells, Fluo-4 calcium fluorescence, agonist mode; hits give high values | B-score at 10 µM | 3% of 64,000 active | AID 626;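 active = fluorescence rise, raw or as B-score row- and column-corrected plate score, outside the 99.7% band of its plate's samples, either direction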
# Her2 expr inh = lowers expression of human Her2 kinase; P04626; SKBR-3 HER2 protein level, AlphaScreen, 18-24 h; hits give low values; HER2 level % of control, % at 10 µM; 0.69% of 65,000 active;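 active = HER2 level under 5% of the carrier-only control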;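 also: 100% = DMSO carrier and 0% = 500 nM PU-H71 HSP90 inhibitor; lower value means stronger loss of Her2 protein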
# * hit, by the source's call; nt = no result shown. The list is not random: actives were taken first. Their share in the collection is about 6.9%. Rule as the data show it, unless noted: active = inhibition above about 20% (passing the limit was not always enough); inactive = the rest.
SMILES,FXIIa inh mix,FXIa inh mix,JNK3 inh,M1 antagonist,M1 ag,Her2 expr inh
N#CCSc1nc2cc(C(=O)N3CCC(C(N)=O)CC3)ccc2c2nc3ccccc3n12,-1.2,8.2,1.6,-1.59,0.686,-1.2*
O=C(Cn1c(SCC(=O)NC2CCCC2)nnc1-c1ccncc1)Nc1ccc2c(c1)OCO2,14.2,-4.8,-4.7,-0.104,-0.966,109.5
O=C(/N=C1\NC(=O)C(F)(C(F)(F)F)S1)NC1CCCCC1 (stereo not given),2.9,24.2*,4.3,1.17,-0.00432,108.2
CN(CCO)c1ncnc2nc[nH]c12,-17.5,2.4,-2.9,0.723*,0.825,100.9
CCN(CC)S(=O)(=O)c1ccc(NCc2ccccc2)nc1,-18.8,-15.5,-12.5,-0.0174,0.401,60.2
CCN1CCN(Cc2nc3c(c(=O)n(C)c(=O)n3C)n2CCc2ccccc2)CC1,10.4,0.5,-1.0,0.828,0.0612,71.5
COc1ccc(OC)c(C(=O)CSc2nnc(-c3cccnc3)n2C)c1,6.8,8.2,-6.0,0.417,-0.0908,98.5
CCCS(=O)(=O)c1nnnn1-c1cccc(OC)c1,5.4,3.6,-1.1,0.258,0.107,-21.7*
CCOc1nc(-c2ccccc2)ccc1-c1noc(-c2ccc(OC)c(OC)c2)n1,9.6,4.7,nt,0.0431,-1.29,127.7
COc1cccc(-c2noc(-c3cccs3)n2)c1,31.1*,1.6,-0.7,-0.137,-0.43,18.4
NC(=O)NC(Cc1ccccc1)c1ccccc1 (stereo not given),1.6,3.9,-1.0,-0.243,2.26*,100.7
COc1ccc(S(=O)(=O)N2CCOCC2)c(Cl)c1Cl,-3.1,2.0,-1.1,-0.0447,-0.321,100.3
O=C1C2ON(c3ccccc3)C(c3cccnc3)C2C(=O)N1c1ccc(Cl)c(Cl)c1 (stereo not given),nt,nt,2.3,-0.387,-0.0382,-18.3*
O=C(OCCN1C(=O)CCC1=O)c1ccc(S(=O)(=O)N2CCCCC2)cc1,3.5,-5.2,0.3,-0.139,-0.188,120.1
Cc1ccc(C(=O)c2cc(C)sc2NC(=O)CN2CCN(C(=O)c3ccco3)CC2)cc1,21.2*,11.9,9.7,0.841,0.422,84.8
CCOC(=O)C1=C(C)NC(=O)NC1/C(C)=C/c1ccccc1 (stereo not given),8.1,3.2,3.5,0.376,0.0464,114.9
CCOc1ccc(-c2[nH]ncc2Oc2ccccc2OCC)c(O)c1,15.4,-0.7,-4.1,0.215,0.811,-17.6*
O=C(OCCN1C(=O)c2ccccc2C1=O)C1CCN(S(=O)(=O)c2cccs2)CC1,-24.6,4.6,nt,-0.344,-0.506,185.9
COc1ccc(Cn2nnnc2C(c2ccccc2)N2CCN(C3CCCC3)CC2)cc1 (stereo not given),10.2,2.7,5.6,1.86*,0.553,99.1
CN1CCN(CC(=O)N2CCn3c4c(c5cc(C6CCCCC6)ccc53)CCCC42)CC1 (stereo not given),5.8,4.2,4.6,-0.191,-0.15,-15.7*
COc1ccc(-c2nnc(SCC(=O)NC(=O)NCc3ccco3)o2)cc1,2.4,8.0,nt,-0.0136,-0.345,81.3
CCOc1ccc(N2C(=O)CC(N3CC(C)OC(C)C3)C2=O)cc1 (stereo not given),5.1,5.1,-3.5,-1.12,-0.0949,99.7
c1ccc(Nc2ccccc2Nc2ccccn2)nc1,7.5,-1.6,42.6*,-0.163,-0.0137,153.4
COc1ccc(Cl)cc1-c1n[nH]c(=S)o1,2.1,10.9,37.3*,1.24,0.434,67.5
Cc1ccc(-c2noc(C3CCCN(C(=O)c4c(F)cccc4F)C3)n2)cc1 (stereo not given),-1.0,6.7,1.7,-0.607,0.753,0.1*
SMILES,FXIIa inh mix,FXIa inh mix,JNK3 inh,M1 antagonist,M1 ag,Her2 expr inh
CCN1CCN(CC(=O)Nc2cccc(C)c2)C(=O)C1=O,4.0,8.4,-0.3,0.553,-0.658,98.9
CC1CCN(S(=O)(=O)c2ccc3c(c2)c(=O)c(C(=O)NC2CCCC2)cn3C)CC1,5.2,4.6,2.5,0.0179,-0.635,85.9
Cc1cccc(N(CC(=O)NCc2ccc3c(c2)OCO3)C(=O)CCC(=O)Nc2ccccn2)c1C,8.8,2.0,11.4,0.214,1.55,129.4
CC(=O)N(CCO)Cc1cc2cc(C)cc(C)c2[nH]c1=O,1.5,-1.5,6.6,1.23,0.0131,155.2
CC(C)c1nc2oc3c(NCc4ccccn4)ncnc3c2c2c1COC(C)(C)C2,1.8,0.7,-6.1,0.421,4.62*,92.9
CCOC(=O)C(NS(=O)(=O)c1ccc(Br)cc1)C(C)C (stereo not given),8.2,-1.3,nt,-0.569,0.00482,90.2
O=C(c1ccc(CNc2c(N3CCCC3)c(=O)c2=O)cc1)N1CCc2ccccc2C1,-0.6,-7.2,1.3,0.375,0.0186,96.2
COCCn1c(Cc2ccccc2)nnc1SCC(=O)N(C)C,-0.1,6.2,1.4,1.03,0.0106,-18.9*
O=C(NCC1CCCO1)C1c2ccccc2C(=O)N1C1CCCCCC1 (stereo not given),-0.3,-0.6,2.2,0.212,9.19*,93.4
Cc1ccc2c(c1)C(N1CCCC1=O)CC(c1ccco1)N2 (stereo not given),10.7,2.3,-7.3,-0.0196,2.61*,15.0
C/C=C(\CS(=O)(=O)c1ccccc1)S(=O)(=O)c1ccccc1,18.8,2.3,5.0,0.963,-1.04,71.4
O=C(CCNS(=O)(=O)c1ccc(Br)s1)N1CCN(c2ccccc2)CC1,-1.8,-3.3,-3.9,0.12,-0.731,84.6
CC(C)(C)c1ccc(-c2nnc3sc(-c4ccncc4)nn23)cc1,nt,nt,-0.8,8.91*,-0.621,54.8
COc1ccc(S(=O)(=O)n2nc(-c3cc(OC)c(OC)c(OC)c3)cc2N)cc1OC,21.4*,5.6,6.0,0.0268,0.221,93.2
Clc1ccc(OCCn2ccnc2)c2ccccc12,6.6,8.1,-3.7,-0.157,0.0173,107.4
CCOC(=O)c1ccc(CNC(=O)Cn2nnc(-c3ccc(C)cc3)n2)o1,5.9,0.8,4.7,-0.237,-0.616,94.3
CCCCSc1nc2c(cnn2-c2ccc(Cl)cc2)c(=O)[nH]1,9.1,-2.1,-3.4,0.247,5.62*,86.7
Cc1ccc(N(CC(=O)NC2CC3CCC2C3)S(C)(=O)=O)cc1C (stereo not given),-8.5,10.0,nt,0.354,0.247,-28.3*
CC(C)OC(=O)Cn1cnc2ccc(Br)cc2c1=O,-0.6,11.8,-4.3,-0.000359,0.587,82.3
CN(CCNC(=O)c1cccc(N2CCCC2=O)c1)Cc1ccccc1,24.1*,0.0,0.0,0.266,0.135,71.9
O=C(CSc1ccc2nnc(-c3ccccc3)n2n1)N1CCN(c2ccccc2)CC1,-1.7,-3.1,4.9,-0.717,0.038,111.4
CS(=O)(=O)NCCOc1ccc(S(=O)(=O)N2CCCc3ccccc32)cc1,10.0,-0.5,-1.3,-1.49,-0.389,76.0
